# Screens (PubChem)
# PG9 Ab binder: binders of HIV-1 gp120 antibody PG9, primary screen, biochemical, TR-FRET | TR-FRET gp120-PG9 antibody binding | inhibition, % at 6.7 µM | 0.43% of 360,000 active | AID 624416, 2012; in the data active means inhibition above about 8.5%
# ZTA counter: blocks Epstein-Barr virus ZTA, an EBNA-1 counter-screen. P03206. ZTA-DNA binding, fluorescence polarization. inhibition, % at 11 µM. 0.15% of 320,000 active. AID 2234; in the data active means inhibition above about 33%
# Rev-erbA mod: modulators of Rev-erb alpha DNA binding, primary screen, biochemical, FITC-DNA, fluorescence polarization, uHTS | Rev-erbα–FITC-DNA binding, 90 min | activity, % at 10 µM | 0.79% of 370,000 active | Nuclear receptor subfamily 1 group D member 1 (Homo sapiens), P20393;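 active means activity above about 14%, limit read from the data; passing the limit was not always enough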;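 further: 0% = DMSO wells with 35 nM protein and 100% = DMSO wells with 750 nM protein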
# Target sequence (P20393 whole entry, looked up): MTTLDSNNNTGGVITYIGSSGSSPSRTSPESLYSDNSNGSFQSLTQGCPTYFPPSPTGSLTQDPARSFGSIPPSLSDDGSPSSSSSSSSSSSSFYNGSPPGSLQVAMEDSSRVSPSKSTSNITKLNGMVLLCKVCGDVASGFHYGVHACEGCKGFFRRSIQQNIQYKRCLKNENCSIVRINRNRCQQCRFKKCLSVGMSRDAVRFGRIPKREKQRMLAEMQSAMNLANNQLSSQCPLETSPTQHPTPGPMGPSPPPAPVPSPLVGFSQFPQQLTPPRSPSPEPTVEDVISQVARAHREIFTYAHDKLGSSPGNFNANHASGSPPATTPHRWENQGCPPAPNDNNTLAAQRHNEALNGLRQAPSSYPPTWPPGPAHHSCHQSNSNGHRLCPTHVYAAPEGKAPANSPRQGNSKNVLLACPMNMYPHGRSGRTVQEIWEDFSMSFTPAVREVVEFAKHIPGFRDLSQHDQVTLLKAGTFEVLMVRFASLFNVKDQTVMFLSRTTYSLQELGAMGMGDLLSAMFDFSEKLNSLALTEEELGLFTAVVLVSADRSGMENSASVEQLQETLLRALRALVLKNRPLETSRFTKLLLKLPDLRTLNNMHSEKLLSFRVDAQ
# NCF1 inh: p47phox/p22phox peptide binding inhibitors, primary screen, biochemical, uHTS, NADPH oxidase regulatory subunit | fluorescence polarization, 2 h | Neutrophil cytosol factor 1 (Homo sapiens), P14598 | 0.53% of 220,000 active | inhibition, % at 24.7 µM | AID 1274, 2008;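 active means inhibition above about 30%, limit read from the data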;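 further: 0% = p47phox with labelled peptide and 100% = labelled peptide alone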
# EBNA-1 inhibitor: EBNA-1 DNA-binding inhibitors, primary screen, biochemical, fluorescence polarization; inhibition, % at 14.8 µM; 0.34% of 300,000 active; in the data active means inhibition above about 28%
# aDG glyco act: activators of alpha-DG glycosylation, primary screen, uHTS, Pro5-aDG cells, AlphaScreen; alpha-DG glycosylation AlphaScreen (IIH6); 0% Pro5, 100% B10-LARGE cell signal; activation, % at 10 µM; 0.22% of 360,000 active; AID 624168, 2012;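 active means activation of at least 8% versus controls, or a plate z-score of at least 8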;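 further: Pro5 are CHO cells carrying HIG-tagged alpha-DG that lacks glycosylation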
# NR1D1 mod conf: modulators of Rev-erb alpha DNA binding, confirmation, biochemical, FITC-DNA, fluorescence polarization, single point; activation, % at 25 µM; shares compounds with Rev-erbA mod; AID 1259319, 2017; 61% of 3,000 active; 90 min;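 active means activation at or above a set limit, or at least 3 SD above the negative control mean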;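 further: 0% = 35 nM protein with DMSO and 100% = 750 nM protein high control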
# RORg DNA counter: modulation of RORgamma DNA binding, dose response, counter-screen for Rev-erb alpha modulator project, biochemical, fluorescence polarization, FITC-DNA | 8% of 910 active | IC50, µM | shares compounds with Rev-erbA mod | purified RORgamma protein-FITC-DNA binding | AID 1259320, 2017;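 active means Compounds whose fitted half-maximal concentration for disrupting protein-DNA binding is below 10 micromolar; the record names Rev-erb in its text, so the target is in doubt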
# The depositor's hits bear a star; nt = no result given; ! = repeats disagree. Sampled rows, rich in hits. Any-hit rate of the full collection: about 1.9%.
SMILES,PG9 Ab binder,ZTA counter,Rev-erbA mod,NCF1 inh,EBNA-1 inhibitor,aDG glyco act,NR1D1 mod conf,others
c1ccc(Oc2nnc(-c3cccs3)c3ccccc23)cc1,-2.7,7.0,25.6*,-4.3,-1.1,0.3,10.7,
CSc1nc(-c2ccc(C)cc2)nc(N)c1C#N,1.6,-2.1,30.6*,-9.6,-10.8,0.3,8.3,
CC(=O)Nc1nc2ncccn2c1-c1ccc(F)c(F)c1,nt,nt,3.2,nt,nt,nt,nt,
O=C(CSc1nnc(-c2cccnc2)n1Cc1ccco1)Nc1cc(Cl)ccc1F,nt,nt,1.7,nt,nt,nt,nt,
Cc1cccc(/N=C2/NC(=O)C(Cc3ccccc3)S2)n1 (stereo not given),7.7,-8.8,5.0,-1.6,-3.7,0.1,nt,
CCn1c(C)c(C2=CCN(S(=O)(=O)c3ccccc3)CC2)c2ccccc21,0.9,0.2,27.5*,-131.6,2.6,-0.1,25.6*,
O=c1/c(=C/c2ccc(O)cc2)sc2n1CCCN=2,-2.6,4.0,-6.1,-4.8,-1.3,-0.7,nt,
Fc1cccc2sc(Nc3nc4cc5c(cc4s3)OCCO5)nc12,-1.9,4.6,33.9*,-57.6,16.2,0.4,35.3*,RORg DNA counter=>40
CN(C)c1ccc(C=NN2C(=O)CSC2=S)c(Cl)c1,-2.1,nt,22.5*,nt,nt,0.5,-3.1,
NS(=O)(=O)c1ccc(Nc2ccc([N+](=O)[O-])c3nonc23)cc1,-6.7,-3.0,26.7*,-124.9,3.2,-0.1,16.7,
CC1CCN(c2ccc3nnc(CCC(=O)Nc4ccc(F)c(F)c4)n3n2)CC1,-1.8,-0.5,28.3*,nt,-8.4,0.5,2.3,
COC(=O)[C@]12C[C@H](CC(=O)NCc3cccc4ccccc34)C(=O)N(CCC3=CCCCC3)C1=C[C@H](C(C)C)O[C@@H]2C1CC1,nt,nt,-1.1,nt,nt,nt,nt,
COc1ccc(NC(=O)Nc2ccccc2OC)cc1,-1.5,-1.6,6.1,-13.3,-6.4,-0.1,nt,
COCCOC(=O)c1c(C)oc2ccc(OCc3cc(C(=O)OC)oc3C)cc12,-0.8,-3.1,-0.2,-4.5,2.5,-0.1,nt,
CC(C)CN1C(=O)[C@]2(CC(=O)N(C)C2c2ccccc2)c2cc(-n3cc(-c4ccccc4)nn3)ccc21 (stereo not given in full),nt,nt,-6.0,nt,nt,nt,nt,
N#Cc1nnn2c1nc(N)c1c(Cl)cccc12,-0.6,nt,36.8*,nt,nt,0.1,15.3*,
COc1ccc(S[C@]2(C(=O)NCc3ccccc3)CC(=O)N[C@@H]2c2ccc(OC)cc2)cc1,nt,nt,3.8,nt,nt,nt,nt,
Clc1ccc(-c2nc3ccc(Br)cn3c2Cc2ccccc2)cc1,7.2,nt,23.3*,nt,nt,2.0,19.7*,
COc1cc(C(=O)Nc2nc3ccc(S(C)(=O)=O)cc3s2)cc(OC)c1C,2.7,1.0,21.0*,-10.1,-9.8,-0.1,9.7,
COc1ccc(CCn2c(C)nc3c(c(=O)c4ccccc4n3C)c2=O)cc1,-0.5,-7.3,1.9,-11.4,-11.3,-0.3,nt,
Cn1ccc2ccc(-c3ccc4c(c3)[C@]3(CCC[C@@H](OCc5ccccc5)[C@@H]3NC(=O)CCc3ccccc3)C(=O)N4Cc3ccccc3)cc21,nt,nt,2.5,nt,nt,nt,nt,
OCCN(CCO)c1ccc(C(c2ccc(Cl)cc2)c2ccc(N(CCO)CCO)cc2Cl)c(Cl)c1,-1.3,-2.9,0.6,-52.2,-1.4,-0.3,nt,
COc1ccc(-c2ccc3oc(-c4ccsc4)cc(=O)c3c2)cc1F,-7.4,nt,66.1*,nt,nt,0.2,30.6*,
Cc1ccc(OCCC(=O)OCC(=O)NC(=O)NCc2ccccc2)cc1,0.1,4.5,17.5*,nt,-1.9,-0.1,-1.7,
CCCOc1ccc(/C(CC)=N/NC(=O)C2(C)CC2(Br)Br)cc1 (stereo not given),-0.9,6.0,34.1*,7.8,3.0,-0.1,47.1*,RORg DNA counter=>40
SMILES,PG9 Ab binder,ZTA counter,Rev-erbA mod,NCF1 inh,EBNA-1 inhibitor,aDG glyco act,NR1D1 mod conf,others
COc1ccc(NC(=O)CSc2nc3ccccc3c3nc4ccccc4n23)cc1,-1.5,6.4,7.0,26.6,-15.0,-0.5,nt,
C#CCOCCOCCOCCNc1nc(N2CCN(C(=O)[C@H](CCCCN)n3cc([C@@H](N)C(C)CC)nn3)CC2)nc(N2CCN(C(=O)[C@H](CCCCN)n3cc([C@@H](N)C(C)CC)nn3)CC2)n1 (stereo not given in full),nt,nt,3.1,nt,nt,nt,nt,
CN(C)/C=N/C1=C(C#N)C(c2cccs2)c2ccc3ccccc3c2O1 (stereo not given),-1.2,nt,172.8*,-34.3,nt,0.0,117.2*,RORg DNA counter=>40
Cc1ccc2nc(NC(=O)c3ccc4ncsc4c3)sc2c1,0.6,-3.6,34.2*,-25.5,-5.6,-0.2,23.9*,
Cc1cc(C)c2c(n1)nn1c(N3CCN(c4ccccc4C)CC3)cc(C)nc21,2.6,5.3,70.6*,nt,4.0,0.9,26.0*,
COc1ccc(CNC(=O)CS(=O)(=O)Cc2nc(-c3ccc(OC)cc3)oc2C)cc1,-0.3,-8.1,1.1,nt,10.4,0.0,nt,
O=C(CSc1nnnn1-c1ccccc1)Nc1nsc(-c2ccc(Cl)cc2)n1,7.7,-7.9,26.5*,20.9,0.4,0.9,43.3*,
Cc1ccccc1OCc1nnc(SCC(=O)Nc2ccc3c(c2)OCO3)n1C,-2.0,-11.2,-1.4,-21.2,7.0,0.1,nt,
COc1ccc(-c2nc3c(c(=O)[nH]c(=O)n3Cc3ccccc3)n2C)cc1,0.5,0.9,43.4*,16.1,-2.6,-0.3,0.3,
COC(=O)C1CN(Cc2cn(CCOC(C)=O)nn2)CCS(=O)(=O)N1Cc1ccc(C)cc1 (stereo not given),nt,nt,3.8,nt,nt,nt,nt,
Cc1sc(NC(=O)c2oc3ccccc3c2C)c(C#N)c1C,nt,-1.9,226.3*,-33.5,10.6,0.1,282.7*,
O=C(Nc1ccccc1C(=O)NCc1ccco1)c1ccccc1,-0.3,0.0,-0.9,-11.7,4.8,-0.1,nt,
CCCCc1nnc(NC(=O)C2CCN(c3ncnc4sc(C)c(C)c34)CC2)s1,3.9,-18.7,18.9*,nt,5.2,-0.1,11.2,
Cc1ccc(C)c(N2CCN(c3ccc4cc(S(=O)(=O)N5CCCCC5)ccc4n3)CC2)c1,0.6,-5.9,11.6,nt,-11.6,0.5,nt,
CCOc1ccccc1NC(=O)CCSc1nc2n[nH]c(C)c2c(=N)n1-c1ccccc1Cl,41.1*,-2.1,34.7*,1.0,21.4,-0.2,15.6,
CCCCN(C(=O)CCCc1nc2ccccc2c(=O)[nH]1)c1c(N)n(CCCC)c(=O)[nH]c1=O,-1.9,-4.4,6.7,nt,5.4,0.0,nt,
CC(=O)N1CCN(CCN2C(C)=CC(=C(C#N)C#N)C=C2C)CC1,-0.7,2.2,5.1,-3.4,-4.7,-0.2,nt,
C[C@]12CCC(=O)C=C1CCC1C2[C@@H](O)C[C@@]2(C)C1CC[C@]2(O)C(=O)COC(=O)CCC(=O)O (stereo not given in full),nt,nt,0.1,nt,nt,nt,nt,
